aSyn yeast inh = qHTS of alpha-syn Inhibitors. Yeast expressing alpha-synuclein, growth rescue, BacTiter-Glo, 24 h. Potency, µM (doses to about 46.1 µM), without a hit: at the highest dose growth rescue (activation), hits mostly activators. actives 0.14% (n = 370,000); further: % of control where 0% means no effect; nearly all actives have a fitted effect of over 65% in size
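Galactose-induced alpha-syn yeast (OD600=0.02, raffinose-pregrown) + pinned cpd, 24 hr, 30 deg C; growth by BacTiter-Glo luminescence. Growth restoration scores as activation.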
ERG Ets-DNA blk = qHTS for Small Molecule Inhibitors of the ERG Ets/DNA interaction | Transcriptional regulator ERG (Homo sapiens), P11308 | fluorescence polarization, His-ERG Ets domain / labelled DNA | Potency, µM (doses to about 76.9 µM), without a hit: at the top dose FP activity, negative = inhibition, hits mostly inhibitors | actives 0.028% (n = 370,000) | AID 624246, 2012; active means well fitted inhibition curve with a large enough effect in the polarisation, with a control signal flat; inconclusive means small, poorly fitted or top-dose-only effect, or effect the other way, or a change in a side signal; inactive means no such curve, though single readings can be large or run the other way; the % refers to the polarisation;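 further: polarization taken with two DNA probes labelled with fluorescein and Texas red; % of control where 0% means no effect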
Target sequence (P11308 whole entry, looked up, the tested form may be a part): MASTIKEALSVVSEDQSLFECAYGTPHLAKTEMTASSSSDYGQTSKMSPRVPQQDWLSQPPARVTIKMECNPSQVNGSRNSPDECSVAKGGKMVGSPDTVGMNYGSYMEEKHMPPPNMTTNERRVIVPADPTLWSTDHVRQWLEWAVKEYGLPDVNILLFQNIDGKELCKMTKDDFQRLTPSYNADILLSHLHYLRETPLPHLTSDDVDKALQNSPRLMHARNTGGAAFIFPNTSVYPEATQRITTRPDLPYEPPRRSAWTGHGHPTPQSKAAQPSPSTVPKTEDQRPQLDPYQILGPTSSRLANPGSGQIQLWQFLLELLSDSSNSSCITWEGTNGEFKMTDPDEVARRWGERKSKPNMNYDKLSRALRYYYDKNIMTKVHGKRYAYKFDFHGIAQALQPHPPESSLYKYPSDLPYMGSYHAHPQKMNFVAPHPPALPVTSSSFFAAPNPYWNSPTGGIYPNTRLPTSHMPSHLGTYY
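His-tagged ERG Ets domain (1 uM in the protein solution; 300mM KCl, 50mM Tris-HCl, 1mM EDTA, 1mM DTT, pH 7.5) received compound, then a probe mix of 5 nM fluorescein-DNA and 100nM Texas-615-DNA. Fluorescence polarization was read for both dyes.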
Abeta yeast res = qHTS for compounds that reverse cellular toxicity of Amyloid beta (A-beta) peptide in yeast: Primary Screen. actives 0.063% (n = 410,000). Potency, µM (doses to about 46.1 µM), most hits filed as activators. yeast expressing A-beta42, growth rescue, OD600, 48 h; response scale: 0% DMSO, 100% iron-clioquinol control; further: nearly all actives have a fitted effect of over 55% in size
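Yeast growth medium received pinned compounds, then yeast cells expressing toxic A-beta were added; plates incubated at 30 C for 48 hr. Growth read as absorbance at 600 nm, normalized to DMSO and equimolar FeCl3 plus clioquinol controls.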
FUS suppressor = qHTS for Suppressors of FUS Proteinopathy: Primary screen using FUS-linked yeast assay; Potency, µM (titrated, usually from 76.6 µM), most hits filed as activators; actives 0.24% (n = 390,000); AID 1347120, 2019; S. cerevisiae FUS-expressing, growth rescue, OD600, 24 h;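 further: plate controls were DMSO vehicle for no effect and reference control for full effect; nearly all actives have a fitted effect of over 55% in size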
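Yeast FUS proteinopathy model; galactose-induced FUS (2%), starting OD 0.005. Cpds in dilution series, 24hr, 30C, 99% humidity. Abs 600 nm growth. Pos ctrl CP55940 (top 92uM final); neg ctrl DMSO.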
Mito fusion act = qHTS Assay for Small Molecule Inhibitors of Mitochondrial Division or Activators of Mitochondrial Fusion; S. cerevisiae fusion-defective mutant growth rescue, CellTiterGlo 48 h; Potency, µM (titrated, usually from 46.1 µM), for the others: at the highest dose growth rescue (activation), hits mostly activators; actives 0.23% (n = 320,000); AID 485298, 2010; further: % of control where 0% means no effect; nearly all actives have a fitted effect of over 45% in size
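Temperature-sensitive fusion-defective S. cerevisiae (e.g. fzo1-1, mgm1-5) were grown with compound in YPEG medium (3% ethanol, 3% glycerol) for 48 hours at 37C. Growth rescue was measured as viability by CellTiterGlo luminescence after 10 minutes at ambient.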
TDP43 rescue = qHTS of TDP-43 Inhibitors; TDP-43 expressing yeast growth rescue, BacTiter-Glo, 24 h; Potency, µM (doses to about 46.1 µM), without a hit: top-dose growth rescue (activation), actives largely listed as activators; actives 1.8% (n = 410,000); AID 652104, 2013; further: % of control where 0% means no effect; nearly all actives have a fitted effect of over 50% in size
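Galactose-induced TDP-43 yeast, OD600=0.02, compound pinned; 24 hr, 30 deg C; BacTiter-Glo luminescence for growth. Inhibitors of TDP-43 toxicity read as activators.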
* hit, by the source's call; i = inactive; ? = inconclusive; . = not tested or not shown; ! = not confirmed by another sample; [ ] = remark or other dose. In the library only some 2.2% were active in any assay of this set; here they are far more common. Unless noted, the call rests on the fitted dose curve; in most records, active means well fitted curve in the direction sought with a large enough effect; inconclusive means small, poorly fitted or top-dose-only effect, or another doubt; inactive means no such curve, though single readings can be large; an effect the other way counts as inactive or inconclusive. Potency means the concentration at half of the fitted maximal effect.

SMILES	aSyn yeast inh	ERG Ets-DNA blk	Abeta yeast res	FUS suppressor	Mito fusion act	TDP43 rescue
OC(Cn1cncn1)(c1ccc(F)cc1)c1ccc(Cl)cc1 (centres undefined)	28.2%	9.9%	i	i	7.08µM*	?
Cc1ccc(SC(C)C(=O)N2CCCC2)cc1 (centres undefined)	-1.6%	1.0%	i	i	0.6%	-14.7%
CCCc1nc2ccc(NC(C)=O)cc2c(=O)n1Cc1ccccc1Cl	-1.4%	-0.7%	i	i	-1.2%	20µM*
O=C(NC(c1cccnc1)C(F)(F)F)c1cc(COc2ccc3c(c2)CCCC3)on1 (centres undefined)	11.6%	-2.7%	i	i	3.8%	20µM*
Cc1nn(-c2ccccc2)c2c1N(CCCC(=O)NC(C)c1ccccc1)C(=O)CS2 (centres undefined)	.	7.5%	i	i	.	2.6%
COc1ccccc1-n1c(SCC(=O)O)nc2c(sc(=S)n2-c2ccccc2C)c1=O	-1.6%	17.6%	i	i	7.3%	-0.7%
O=C(COCc1cc(-c2ccc3c(c2)OCO3)on1)N1CCN(c2cccc(C(F)(F)F)c2)CC1	18.6%	-2.9%	i	i	14.9%	35.5µM*!
CCOc1ccc(C(=O)N2CCN(Cc3cc(=O)n4nc(-c5cccc(OC)c5)sc4n3)CC2)cc1	.	-0.8%	i	i	.	21.7%
COc1ccc(C2C(=O)N(C3CCC(C)CC3)CC(=O)N2CCc2ccccc2)cc1OC (centres undefined)	.	3.3%	i	i	.	8.4%
CC(C)c1cc(-c2cc(C(=O)NCc3ccccc3)on2)nc(NCC2CC2)n1	?	-0.2%	i	i	-109.4%	15.8µM*
O=[N+]([O-])c1cccc(NC(=S)N2CCc3ccccc32)c1	2.3%	-15.6%	?	i	-1.5%	12.6µM*
Cc1ccc(CSc2ccc3nnc(-c4ccccn4)n3n2)cc1	-1.4%	-8.8%	i	i	-5.0%	20µM*
CC(C)CC(=O)NC1CC(=O)N(c2ccc3c(c2)OCCO3)C1 (centres undefined)	.	-19.9%	i	i	.	13.5%
O=C1CC(Sc2ccc(Cl)cc2)C(=O)N1c1ccc2c(c1)OCCO2 (centres undefined)	26.0%	1.2%	i	i	-3.1%	11.2µM*
COc1ccc(-c2csc(Nc3ccc(C)cn3)n2)cc1	-31.9%	18.6%	i	i	4.2%	12.6µM*
Clc1nnc(NC2CCCCC2)c(Cl)c1Cl	?	.	i	i	.	22.4µM*
Cc1cccc(-n2nc(C)c(C(=O)Nc3cc(C)ccc3C)c2-n2cccc2)c1	.	-0.7%	i	i	.	21.6%
c1ccc2c(c1)nnn1c3ccccc3nc21	.	.	.	.	19.1%	.
Fc1cccc(Cl)c1C1SCc2nc3ccccc3n21 (centres undefined)	6.2%	.	i	i	.	12.6µM*
CCOc1ccccc1NC(=O)Cn1cc(C(=O)c2cccc(OC)c2)c(=O)c2ccc(C)nc21	.	5.1%	i	i	.	19.6%
CCOc1ccccc1N=C1SCC(C)N1C(=O)C1CCN(c2ncnc3sc(C)c(C)c23)CC1 (centres undefined)	5.6%	-7.3%	i	i	.	20µM*
CCCCNC(=O)C[C@@H]1C(=O)N2CCCC3=C2[C@@]1(C(=O)OCC)CCC3	.	.	.	i	.	.
C=Cc1ccc(Cn2c(=O)cc(C)c3c(C)nn(-c4ccccc4)c32)cc1	.	-0.4%	i	i	.	3.0%
Cc1ccc(N=Nc2ccc(O)c(/C=N\NC(=O)c3ccc(N)cc3)c2)cc1C	-1.0%	12.2%	i	1.12µM*	2.2%	-19.0%
CCOc1ccc(CN(C)C(=O)c2ccc3c(c2)NC(=O)C(C)S3)cc1OC (centres undefined)	2.4%	2.6%	i	i	-4.1%	11.8%
SMILES	aSyn yeast inh	ERG Ets-DNA blk	Abeta yeast res	FUS suppressor	Mito fusion act	TDP43 rescue
CC(=O)N1CCCc2cc(S(=O)(=O)N3CCCC(C(=O)N4CCN(c5cc(C)ccc5C)CC4)C3)ccc21 (centres undefined)	7.1%	13.8%	i	12.6µM*!	-9.0%	-8.3%
Cc1cnc(C=O)c2cccc([N+](=O)[O-])c12	13.5%	.	i	i	.	20µM*
CCOC(=O)C1=NOC(C(=O)Nc2nccs2)(C(=O)C2CC2)C1 (centres undefined)	.	.	.	i	.	.
Cc1c(C2(O)CCCCC2)[nH]c2ccc(C(F)(F)F)cc12	-61.8%	13.5%	i	i	.	3.55µM*
CC(C)Cn1c(/C=C/c2ccc(F)cc2)nc2ccccc21	-13.9%	2.6%	i	i	.	14.1µM*
COC(=O)c1ccc(NC(=O)c2cc3sccc3n2C)cc1	-20.1%	6.5%	i	i	-2.4%	23.6%
O=C1/C(=C/c2ccccc2)SC(=S)N1C1CCS(=O)(=O)C1 (centres undefined)	0.9%	5.0%	i	i	-3.1%	14.7%
O=C(c1ccccc1)N1CCN(c2ncccn2)CC1	9.5%	-3.2%	i	i	0.9%	0.0%
O=C(OCC(=O)c1cccc2ccccc12)c1ccc(CO)cc1	16.5%	2.9%	i	i	3.2%	14.1µM*
Cc1cccc(N2CCN(C(=O)Cn3c(C)c4cnn(-c5ccccc5)c(=O)c4c3C)CC2)c1C	.	3.9%	i	?	.	20.6%
CCc1ccc(NC(=O)Cn2c(=O)c(CNc3ccccc3)cc3cc(OC)c(OC)cc32)cc1	.	4.7%	i	i	.	-6.3%
CC(O)(c1ccccc1)c1nc(-c2cccc(C#N)c2)cs1 (centres undefined)	-0.9%	.	?	i	.	20µM*
CCC(CC)NC(=O)COC(=O)c1cc(SC)ccc1Cl	1.2%	12.6µM*	i	i	-1.2%	1.5%
Cc1nnc(SCc2nc(N)nc(Nc3ccccc3)n2)s1	-0.7%	5.3%	i	i	1.3%	-3.6%
CCN(CC)c1ccc(-c2nn3c(-c4cccnc4)nnc3s2)cc1	2.0%	-10.1%	i	i	14.4%	?
CCc1nnc(SCC(=O)N(C)c2ccccc2)c2cc3sccc3n12	.	-9.1%	i	i	.	?
COc1ccc(C(=O)OCN2C(=O)c3ccccc3C2=O)cc1	?	8.3%	i	i	-4.4%	10µM*
Cc1ccc(CSc2nnc(-c3cccnc3)o2)cc1	3.4%	-4.9%	i	i	15.5%	12.6µM*
CCOc1ccc(Cl)cc1-c1cc(C(=O)NCc2ccccc2OC)[nH]n1	?	.	i	?	.	17.8µM*
C1=C(c2cn(-c3nc4ccccc4s3)nn2)CCCC1	0.7%	.	i	i	.	16.1%

Compound activity: PubChem BioAssay, National Center for Advancing Translational Sciences (NCATS)
